Calls of active or inactive are those of the source. Unless noted, the call rests on the fitted dose curve; in most records, active means well fitted curve in the direction sought with a large enough effect in the repeat runs; inconclusive means weak or mixed curves; inactive means no such curve, though single readings can be large; an effect the other way counts as inactive or inconclusive.
What was measured:
[1] = qHTS assay to identify small molecule antagonists of the thyroid receptor (TR) signaling pathway (AID 743065); conditions: GH3.TRE-Luc, T3-stimulated luciferase inhibition, 23.5 h; series mostly up to 70.3 µM; further: nearly all actives have a fitted effect of over 55% in size; further: potency means the concentration at half of the fitted maximal effect
How it was run: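 GH3.TRE-Luc rat pituitary cells (two TREs driving luciferase) were dosed with compound, then stimulated with 1 nM T3 (final) for 23.5 h at 37 C. ONE-Glo luminescence was the read-out, with CellTiter-Fluor fluorescence as the cytotoxicity counter-screen.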

[2] = qHTS assay to identify small molecule antagonists of the estrogen receptor alpha (ER-alpha) signaling pathway - cell viability counter screen (AID 743074; calls by dose curve;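 further: HEK293 cells carrying ER-alpha-UAS-bla reporter stimulated with 17beta-estradiol; nearly all actives have a fitted effect of over 45% in size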; further: potency means the concentration at half of the fitted maximal effect); conditions: ERalpha-bla HEK293 viability, CellTiter-Glo luminescence, 18 h; series mostly up to 69.4 µM
[3] = qHTS assay to identify small molecule antagonists of the estrogen receptor alpha (ER-alpha) signaling pathway using the BG1 cell line - cell viability counter screen (AID 743081); conditions: BG1Luc4E2 viability, CellTiter-Fluor, 22 h; series mostly up to 70.3 µM;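 further: compound given together with 17beta-estradiol as the ER stimulus; nearly all actives have a fitted effect of over 45% in size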; further: potency means the concentration at half of the fitted maximal effect
[4] = molecular target: Aromatase (Homo sapiens) (UniProt P11511); experiment: qHTS assay to identify aromatase inhibitors (AID 743083); conditions: MCF-7 aro ERE, testosterone-driven ERE luciferase, 24 h; series mostly up to 70.3 µM; further: nearly all actives have a fitted effect of over 55% in size; further: potency means the concentration at half of the fitted maximal effect
Aromatase (Homo sapiens), sequence (P11511 whole entry, looked up): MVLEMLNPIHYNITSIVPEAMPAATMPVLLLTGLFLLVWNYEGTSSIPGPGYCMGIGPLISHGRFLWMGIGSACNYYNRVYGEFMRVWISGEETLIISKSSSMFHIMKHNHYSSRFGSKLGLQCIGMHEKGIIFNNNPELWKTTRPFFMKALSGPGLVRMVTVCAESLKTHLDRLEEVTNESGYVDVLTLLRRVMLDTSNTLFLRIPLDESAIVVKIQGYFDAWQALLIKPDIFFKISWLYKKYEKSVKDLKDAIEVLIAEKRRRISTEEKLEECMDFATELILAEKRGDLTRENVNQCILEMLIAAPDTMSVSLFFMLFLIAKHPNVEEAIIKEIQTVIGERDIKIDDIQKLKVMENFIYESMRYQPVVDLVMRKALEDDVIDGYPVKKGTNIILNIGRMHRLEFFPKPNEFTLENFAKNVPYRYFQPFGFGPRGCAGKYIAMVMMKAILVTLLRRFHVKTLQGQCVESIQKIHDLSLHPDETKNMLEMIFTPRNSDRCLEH

[5] = qHTS assay to identify aromatase inhibitors - cell viability counter screen (AID 743084); conditions: MCF-7 aro ERE viability, CellTiter-Fluor, 24 h; series mostly up to 70.3 µM;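 further: cells stimulated with testosterone during compound exposure; nearly all actives have a fitted effect of over 55% in size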; further: potency means the concentration at half of the fitted maximal effect
[6] = qHTS assay to identify small molecule that activate the aryl hydrocarbon receptor (AhR) signaling pathway - cell viability counter screen (AID 743086); conditions: HepG2-AhR-luc viability, CellTiter-Fluor, 24 h; series mostly up to 70.3 µM; further: nearly all actives have a fitted effect of over 45% in size; further: potency means the concentration at half of the fitted maximal effect
How it was run: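 HepG2-AhR-luc (HG2L7.5c1) cells, 4000/well, treated 24 h at 37 C with compound; viability measured as CellTiter-Fluor fluorescence after 30 min in the same wells as the luciferase read.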

[7] = molecular target: Peroxisome proliferator-activated receptor gamma (Homo sapiens) (UniProt P37231); experiment: qHTS assay to identify small molecule agonists of the peroxisome proliferator-activated receptor gamma (PPARg) signaling pathway (AID 743094; active means well fitted activation curve with a large enough effect in the signal ratio in the repeat runs, not every such curve was filed as active; inconclusive means weak or mixed curves, or effect the other way; inactive means no such curve, though single readings can be large or run the other way; the % refers to the signal ratio; further: potency means the concentration at half of the fitted maximal effect; on activation: on the % scale 0 is the no-effect control and ±100 the full control effect); conditions: HEK293H PPARg-UAS-bla, beta-lactamase FRET ratio, 17 h; series mostly up to 57 µM
Peroxisome proliferator-activated receptor gamma (Homo sapiens), sequence (P37231 whole entry, looked up): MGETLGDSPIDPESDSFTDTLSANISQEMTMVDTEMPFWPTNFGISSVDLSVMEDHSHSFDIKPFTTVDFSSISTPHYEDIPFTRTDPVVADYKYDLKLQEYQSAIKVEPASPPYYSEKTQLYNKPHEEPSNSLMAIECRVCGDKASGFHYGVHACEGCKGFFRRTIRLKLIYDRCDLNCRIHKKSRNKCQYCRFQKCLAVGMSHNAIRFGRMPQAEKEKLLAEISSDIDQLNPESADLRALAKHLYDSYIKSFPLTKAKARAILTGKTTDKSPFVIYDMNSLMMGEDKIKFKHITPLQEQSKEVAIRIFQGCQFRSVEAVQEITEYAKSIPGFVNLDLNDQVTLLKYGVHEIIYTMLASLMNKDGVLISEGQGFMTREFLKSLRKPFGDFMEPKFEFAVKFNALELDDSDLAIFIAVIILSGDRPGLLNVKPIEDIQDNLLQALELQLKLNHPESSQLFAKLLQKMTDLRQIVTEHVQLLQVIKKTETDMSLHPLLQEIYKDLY
How it was run: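 Cell-based bla reporter, HEK293H background, PPARg-driven UAS. Pre-incubation 5 h, 37C, 5% CO2. Compound 17 h, 37C. Substrate 1 h RT; fluorescence.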

[8] = qHTS assay to identify small molecule antagonists of the peroxisome proliferator-activated receptor gamma (PPARg) signaling pathway - cell viability counter screen (AID 743194); conditions: PPARg-bla HEK293H viability, CellTiter-Glo luminescence, 17 h, co-treated with 50 nM rosiglitazone; series mostly up to 62.6 µM; further: nearly all actives have a fitted effect of over 55% in size; further: potency means the concentration at half of the fitted maximal effect
How it was run: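 Cytotoxicity counter screen in PPARg-bla HEK293H cells, same wells as reporter assay. Compounds plus 50 nM rosiglitazone (final) for 17 h at 37 C, then viability read by CellTiter-Glo luminescence.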

[9] = qHTS assay to identify small molecule antagonists of the thyroid receptor (TR) signaling pathway - cell viability counter screen (AID 743064); conditions: GH3.TRE-Luc viability, CellTiter-Fluor, 24 h; series mostly up to 70.3 µM; further: potency means the concentration at half of the fitted maximal effect; nearly all actives have a fitted effect of over 50% in size
How it was run: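 Counter screen for cytotoxicity: compound plus T3 (1 nM final) on GH3.TRE-Luc cells, 23.5 h at 37 °C, then fluorescence viability readout with CellTiter-Fluor.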

[10] = molecular target: Aryl hydrocarbon receptor (Homo sapiens) (UniProt P35869); experiment: qHTS assay to identify small molecule that activate the aryl hydrocarbon receptor (AhR) signaling pathway (AID 743085); conditions: HepG2 AhR-luc (HG2L7.5c1), luciferase, 24 h; series mostly up to 70.3 µM; further: nearly all actives have a fitted effect of over 15% in size; further: potency means the concentration at half of the fitted maximal effect
Aryl hydrocarbon receptor (Homo sapiens), sequence (P35869 whole entry, looked up): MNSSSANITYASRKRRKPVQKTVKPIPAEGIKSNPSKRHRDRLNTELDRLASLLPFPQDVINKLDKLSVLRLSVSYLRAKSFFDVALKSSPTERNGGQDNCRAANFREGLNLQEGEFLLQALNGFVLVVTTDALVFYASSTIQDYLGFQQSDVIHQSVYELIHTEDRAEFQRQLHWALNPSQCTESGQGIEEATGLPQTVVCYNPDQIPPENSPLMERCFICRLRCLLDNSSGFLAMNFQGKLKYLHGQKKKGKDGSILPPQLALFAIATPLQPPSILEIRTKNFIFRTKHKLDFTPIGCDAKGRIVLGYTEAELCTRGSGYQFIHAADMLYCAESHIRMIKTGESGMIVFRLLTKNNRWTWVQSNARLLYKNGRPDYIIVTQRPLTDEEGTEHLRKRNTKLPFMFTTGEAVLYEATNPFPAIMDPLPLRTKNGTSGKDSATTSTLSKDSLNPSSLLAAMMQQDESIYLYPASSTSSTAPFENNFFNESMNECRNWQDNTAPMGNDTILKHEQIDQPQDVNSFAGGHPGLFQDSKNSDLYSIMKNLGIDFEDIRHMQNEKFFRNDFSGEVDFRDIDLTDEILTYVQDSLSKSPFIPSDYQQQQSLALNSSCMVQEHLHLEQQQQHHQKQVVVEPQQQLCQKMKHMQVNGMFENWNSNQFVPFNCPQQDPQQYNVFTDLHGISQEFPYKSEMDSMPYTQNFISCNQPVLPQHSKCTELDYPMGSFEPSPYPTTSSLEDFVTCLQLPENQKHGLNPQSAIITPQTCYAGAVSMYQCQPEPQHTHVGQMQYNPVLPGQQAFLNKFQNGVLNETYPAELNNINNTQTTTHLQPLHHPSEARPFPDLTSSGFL
How it was run: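 Measured in HG2L7.5c1 cells: CellTiter-Fluor signal (30 min incubation, 37C) for viability, then luciferase luminescence (30 min, room temperature). Compound contact time was 24 h at 37C, following a 5 h pre-incubation.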

[11] = qHTS assay for small molecule agonists of the antioxidant response element (ARE) signaling pathway - cell viability counter screen (AID 743203; calls by dose curve; further: nearly all actives have a fitted effect of over 55% in size; further: potency means the concentration at half of the fitted maximal effect); conditions: ARE-bla HepG2 viability, CellTiter-Glo luminescence, 16 h; series mostly up to 73.3 µM
How it was run: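 Measured in the same wells as the beta-lactamase ARE reporter, this read-out is CellTiter-Glo luminescence from HepG2 ARE-bla cells given compounds for 16 hrs.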

[12] = molecular target: Estrogen receptor (Homo sapiens) (UniProt P03372); experiment: qHTS assay to identify small molecule agonists of the estrogen receptor alpha (ER-alpha) signaling pathway (AID 743075; calls by dose curve;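 further: HEK293 GripTite cells with ER-alpha and UAS-driven beta-lactamase reporter; on the % scale 0 is the no-effect control and ±100 the full control effect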); conditions: HEK293 ER-alpha-UAS-bla, beta-lactamase FRET ratio, 18 h; activation: at 70.1 µM (top of the series)
Estrogen receptor (Homo sapiens), sequence (P03372 whole entry, looked up): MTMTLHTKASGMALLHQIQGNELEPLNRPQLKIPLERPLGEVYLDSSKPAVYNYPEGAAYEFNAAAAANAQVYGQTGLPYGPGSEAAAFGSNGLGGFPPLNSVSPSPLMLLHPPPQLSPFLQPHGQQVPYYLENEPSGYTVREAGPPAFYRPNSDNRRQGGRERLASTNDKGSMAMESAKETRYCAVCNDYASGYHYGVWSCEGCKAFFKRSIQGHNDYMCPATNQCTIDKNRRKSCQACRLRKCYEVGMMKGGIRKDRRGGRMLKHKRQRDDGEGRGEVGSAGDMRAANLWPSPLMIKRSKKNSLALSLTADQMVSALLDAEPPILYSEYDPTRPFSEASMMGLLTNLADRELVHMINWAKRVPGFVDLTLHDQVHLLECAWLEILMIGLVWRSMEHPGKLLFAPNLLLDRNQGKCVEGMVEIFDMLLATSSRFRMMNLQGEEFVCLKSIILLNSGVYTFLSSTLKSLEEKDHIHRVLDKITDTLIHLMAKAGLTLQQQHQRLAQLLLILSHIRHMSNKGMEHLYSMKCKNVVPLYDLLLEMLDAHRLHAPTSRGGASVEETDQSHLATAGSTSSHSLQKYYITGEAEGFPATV

[13] = qHTS assay to identify small molecule antagonists of the estrogen receptor alpha (ER-alpha) signaling pathway using the BG1 cell line (AID 743080; calls by dose curve;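 further: BG1 cells stimulated with 17beta-estradiol alongside compound; nearly all actives have a fitted effect of over 25% in size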; further: potency means the concentration at half of the fitted maximal effect); conditions: BG1Luc4E2 ERE-luciferase antagonist mode, luminescence; series mostly up to 70.3 µM
How it was run: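 Quantitative HTS on the Tox21 10K library: BG1 cells with endogenous ER-alpha and ERE-luciferase reporter, 17beta-estradiol stimulation, 21.5 h compound exposure, luminescence endpoint with parallel fluorescence cytotoxicity counter-read.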

[14] = qHTS assay for small molecule activators of the heat shock response signaling pathway (AID 743210; active means well fitted activation curve with a large enough effect in the signal ratio in the repeat runs, with a control signal flat, not every such curve was filed as active; inconclusive means weak or mixed curves; the % refers to the signal ratio;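 further: HeLa cells with beta-lactamase reporter driven by heat shock elements; on the % scale 0 is the no-effect control and ±100 the full control effect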); conditions: HeLa HSE-bla reporter, beta-lactamase ratio, 5 h; series mostly up to 62.6 µM
How it was run: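 Beta-lactamase reporter read-out: FRET substrate fluorescence after 2.5 h at RT, following 5 h compound treatment at 37 C of HeLa cells carrying HSE-driven bla reporter; quantitative HTS format.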

[15] = qHTS assay for small molecule activators of the heat shock response signaling pathway - cell viability counter screen (AID 743209); conditions: HSE-bla HeLa viability, CellTiter-Glo luminescence, 5 h; series mostly up to 62.6 µM; further: nearly all actives have a fitted effect of over 50% in size; further: potency means the concentration at half of the fitted maximal effect
How it was run: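 Same-well multiplex: after 2.5 h room-temperature incubation with LiveBLAzer B/G substrate and fluorescence reading, CellTiter-Glo reagent was added to HSE-bla HeLa cells that had received compound for 5 h at 37 C; luminescence read after 30 min.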

[16] = test system: thyroid hormone receptor (rat, GH3 cells); experiment: qHTS assay to identify small molecule agonists of the thyroid receptor (TR) signaling pathway (AID 743066; calls by dose curve; further: on the % scale 0 is the no-effect control and ±100 the full control effect); conditions: GH3.TRE-Luc cells, TR agonist luciferase, 24 h; series mostly up to 83.9 µM
[17] = molecular target: Estrogen receptor (Homo sapiens) (UniProt P03372); experiment: qHTS assay to identify small molecule antagonists of the estrogen receptor alpha (ER-alpha) signaling pathway (AID 743069; active means well fitted curve in the direction sought with a large enough effect in the signal ratio in the repeat runs, not every such curve was filed as active; inconclusive means weak or mixed curves, or effect the other way; inactive means no such curve, though single readings can be large or run the other way; the % refers to the signal ratio; further: potency means the concentration at half of the fitted maximal effect); conditions: HEK293 ER-alpha-UAS-bla, beta-lactamase ratio, antagonist mode; series mostly up to 69.4 µM
How it was run: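 Beta-lactamase FRET fluorescence is read after 2 hr at room temperature with LiveBLAzer B/G substrate. Before that, ER-alpha-bla HEK293 cells sit 4 hr after plating, then receive compound plus 17beta-estradiol and incubate 18 hr at 37C.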

[18] = molecular target: Estrogen receptor (Homo sapiens) (UniProt P03372); experiment: qHTS assay to identify small molecule agonists of the estrogen receptor alpha (ER-alpha) signaling pathway using the BG1 cell line (AID 743079); conditions: BG1Luc4E2 cells, ERE-luciferase agonist, 22 h; for activation: at 70.3 µM (top of the series); further: potency means the concentration at half of the fitted maximal effect; on all read-outs here: nearly all actives have a fitted effect of over 20% in size
[19] = molecular target: Peroxisome proliferator-activated receptor gamma (Homo sapiens) (UniProt P37231); experiment: qHTS assay to identify small molecule antagonists of the peroxisome proliferator-activated receptor gamma (PPARg) signaling pathway (AID 743191; calls by dose curve; further: on the % scale 0 is the no-effect control and ±100 the full control effect; nearly all actives have a fitted effect of over 30% in size); conditions: HEK293H PPARg-UAS-bla, beta-lactamase ratio, antagonist, 17 h; series mostly up to 62.6 µM
How it was run: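 GeneBLAzer PPARg UAS-bla HEK293H cells, 5 h post-plating, exposed to compounds 17 h at 37C. LiveBLAzer B/G FRET substrate added for 1 h at room temperature; beta-lactamase reporter read by fluorescence intensity.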

O=C(Nc1ccc(Oc2ccc(Cl)cc2)c(Cl)c1)c1cc(I)cc(I)c1O
active: Potency [1] 29.8 µM | Potency [2] 6.01 µM | Potency [8] 5.31 µM
inactive: Potency [3] | Potency [4] | Potency [5] | Potency [6] | Potency [7]

[Cl][Au]([Cl])[Cl]
inactive: Potency [10]
active: Potency [9] 3.86 µM | Potency [4] 24.3 µM | Potency [5] 27.3 µM | Potency [11] 0.77 µM

CCOC(=O)c1nc(C(Cl)(Cl)Cl)n(-c2ccc(Cl)cc2Cl)n1
active: Potency [1] 68.6 µM | Potency [4] 61.1 µM | Potency [6] 61.1 µM | Potency [11] 24.3 µM
inactive: Potency [2] | Potency [12] | Potency [13] | Potency [10] | Potency [7]

CCN(CC)CCNC(=O)c1c(C)[nH]c(/C=C2\C(=O)Nc3ccc(F)cc32)c1C
inactive: Potency [2] | Potency [14]
active: Potency [9] 26.6 µM | Potency [3] 9.44 µM | Potency [5] 26.6 µM | Potency [6] 11.9 µM | Potency [8] 16.8 µM | Potency [11] 29.8 µM

CCCCCCCCCCCCCC[P+](CCCC)(CCCC)CCCC (tested in a mixture with another compound)
inactive: Potency [6]
active: Potency [9] 4.35 µM | Potency [3] 15.4 µM | Potency [4] 4.35 µM | Potency [5] 4.35 µM | Potency [8] 0.277 µM | Potency [11] 19.4 µM | Potency [15] 11 µM

CCCCCOC(=O)CCCC
inactive: Potency [1] | Potency [16] | Potency [17] | Potency [2] | Potency [12] | activation [18] -1.52% | Potency [13] | Potency [3] | Potency [4] | Potency [5] | Potency [10] | Potency [6] | Potency [7] | Potency [19] | Potency [8] | Potency [11] | Potency [15]

O=C(OCC(COC(=O)c1ccccc1)(COC(=O)c1ccccc1)COC(=O)c1ccccc1)c1ccccc1
inactive: Potency [1] | Potency [16] | Potency [2] | Potency [3] | Potency [4] | Potency [5] | Potency [10] | Potency [6] | Potency [8] | Potency [11] | Potency [15]

CCCCN1C(=O)[C@@H]([C@H](O)C2CCCCC2)NC(=O)C12CCN(Cc1ccc(Oc3ccc(C(=O)O)cc3)cc1)CC2
inactive: Potency [17] | Potency [2] | Potency [12] | Potency [3] | Potency [4] | Potency [5] | Potency [8] | Potency [15] | Potency [14]
active: Potency [1] 61.1 µM | Potency [6] 8.63 µM

CCCCCCCCCCCCCCCCCC[N+](C)(C)C
inactive: Potency [6]
active: Potency [9] 12.2 µM | Potency [2] 43.8 µM | Potency [4] 21.8 µM | Potency [5] 27.4 µM | Potency [8] 27.6 µM | Potency [11] 48.7 µM | Potency [15] 34.8 µM

NNc1nc(-c2ccc(N)cc2)cs1
active: Potency [5] 27.3 µM | Potency [10] 12.2 µM
inactive: Potency [16] | Potency [2] | Potency [12] | activation [18] -1.53% | Potency [13] | Potency [6] | Potency [8] | Potency [15]

O=Cc1cc(O)ccc1Br
inactive: Potency [16] | Potency [17] | Potency [2] | Potency [12] | Potency [3] | Potency [4] | Potency [5] | Potency [10] | Potency [6] | Potency [7] | Potency [11]
active: Potency [18] 31.1 µM

CCc1oc2ccccc2c1C(=O)c1cc(Br)c(O)c(Br)c1
inactive: Potency [16] | Potency [2] | Potency [12] | activation [18] -23.9% | Potency [13] | Potency [3] | Potency [4] | Potency [5] | Potency [6] | Potency [15]
active: Potency [1] 26.6 µM | Potency [17] 10.7 µM [inconclusive] | Potency [7] 3.01 µM | Potency [11] 23.7 µM

CCCC(=O)OC[C@@H](OC(=O)CCC)[C@@H](OC(=O)CCC)[C@H](Cn1c2nc(=O)[nH]c(=O)c-2nc2cc(C)c(C)cc21)OC(=O)CCC
active: Potency [1] 21.1 µM | Potency [13] 29.8 µM | Potency [11] 26.6 µM
inactive: Potency [16] | Potency [2] | Potency [12] | Potency [4] | Potency [5] | Potency [10] | Potency [7] | Potency [8] | Potency [15]

OCCN(CCO)c1nc(N2CCCCC2)c2nc(N(CCO)CCO)nc(N3CCCCC3)c2n1
inactive: Potency [16] | Potency [2] | Potency [4] | Potency [10] | Potency [8] | Potency [11]
active: Potency [1] 23.7 µM

NC(=O)CC[C@@H]1NC(=O)[C@H](Cc2ccccc2)NC(=O)[C@H](Cc2ccc(O)cc2)NC(=O)CCSSC[C@@H](C(=O)N2CCC[C@H]2C(=O)N[C@@H](CCCN=C(N)N)C(=O)NCC(N)=O)NC(=O)[C@H](CC(N)=O)NC1=O
inactive: Potency [2] | Potency [3] | Potency [4] | Potency [5] | Potency [6] | Potency [8] | Potency [11] | Potency [15]

CCCCN(CCCC)C(=O)N(CCCC)CCCC
inactive: Potency [16] | Potency [2] | Potency [3] | Potency [5] | Potency [10] | Potency [6] | Potency [7] | Potency [19] | Potency [8] | Potency [15] | Potency [14]

Reference: PubChem BioAssay (Tox21)
